Experimental data reported in the supplement of paper PMC10127200.
Where a name gives a salt, the structure may show the parent alone.

Key:
Experiment in all cases: Euclidean distance of Cell Painting phenotypic profile (signed KS, 77 features) to DMSO centroid (dimensionless distance); 5 or 10 uM (library dependent); higher = stronger phenotypic change vs DMSO (phenoactivity)
Conditions in all cases: 48 h
786-O = test system: 786-O
Method in brief: (§1)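 At 10 or 5 uM, as set by the library, and 0.1% DMSO final, compounds were applied for 48 h to five cancer lines and one healthy fibroblast line. Stained cells were imaged confocally at 20X in 9 fields per well, and Harmony extracted 77 features scored as signed Kolmogorov-Smirnov statistics against vehicle wells on the same plate. Profiles underwent plate-position correction, correlation weighting and replicate averaging at the top dose. Phenoactivity is the Euclidean distance from each such profile to the median vehicle profile.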

A549 = test system: A549
Method in brief: as §1

DU145 = test system: DU145
Method in brief: as §1

FB = test system: FB
Method in brief: as §1

HEPG2 = test system: HEPG2
Method in brief: as §1

OVCAR4 = test system: OVCAR4
Method in brief: as §1

Compound	Euclidean distance (786-O)	Euclidean distance (A549)	Euclidean distance (DU145)	Euclidean distance (FB)	Euclidean distance (HEPG2)	Euclidean distance (OVCAR4)
Oc1ccc(Cl)c2cccnc12 [Cloxiquine]	1.62	2.13	1.92	2.66	1.62	1.97
Cn1ncnc1[C@H]1c2n[nH]c(=O)c3cc(F)cc(c23)N[C@@H]1c1ccc(F)cc1	1.03	1.17	0.939	1.27	1.56	0.901
CCCCOC(=O)c1ccc(N)cc1 [Butamben]	1.09	0.881	0.906	1.05	0.737	1.03
CN(Cc1cnc2nc(N)nc(N)c2n1)c1ccc(C(=O)N[C@@H](CCC(=O)O)C(=O)O)cc1 [Methotrexate]	1.77	3.08	1.05	0.72	1.55	2.57
CC(=O)Oc1cccc2c1C(=O)c1c(OC(C)=O)cc(C(=O)O)cc1C2=O [Diacerein]	0.962	0.94	1.19	1.22	0.429	1.51
COc1ccccc1Oc1c(NS(=O)(=O)c2ccc(C(C)(C)C)cc2)nc(-c2ncccn2)nc1OCCO [Bosentan Hydrate]	1.35	0.814	0.826	0.916	0.41	1.04
CCn1c(-c2nonc2N)nc2c(C#CC(C)(C)O)ncc(OC[C@H]3CCCNC3)c21	3.05	2.49	1.16	2	1.95	2.14
CC[C@@H](C)Nc1cc(C(=O)N[C@H]2C[C@H]3CC[C@@H](C2)N3c2ccc(C(=O)C3CC3)cn2)c(C)cc1C(N)=O	3.1	3.1	3.17	3.15	4.37	3.3
C[C@@H](O)[C@@H]1NC(=O)[C@H](CCCCN)NC(=O)[C@@H](Cc2c[nH]c3ccccc23)NC(=O)[C@H](Cc2ccccc2)NC(=O)[C@@H](NC(=O)[C@H](N)Cc2ccccc2)CSSC[C@@H](C(=O)N[C@H](CO)[C@@H](C)O)NC1=O [Octreotide Acetate]	1.6	1.39	1.08	0.734	0.782	1.45
Cc1nc2n(c(=O)c1CCN1CCC(c3noc4cc(F)ccc34)CC1)CCCC2 [Risperidone]	1.21	0.71	0.723	1.08	0.51	0.674
CC(C)(C)[N+]([O-])=Cc1ccc(S(=O)(=O)O)cc1S(=O)(=O)O	1.04	1.8	0.995	1.52	1.43	1.57
COc1cc(C(=O)NC2CCCNC2)cc(OC)c1OC (centres undefined) [Troxipide]	1.15	1.12	1.81	0.842	1.83	1.43
CCOC(=O)c1c(CSc2ccccc2)n(C)c2cc(Br)c(O)c(CN(C)C)c12 [Arbidol HCl]	1.37	1.41	2.16	1.38	1.34	1.63
CCOC(N)=O [Urethane]	1.2	0.492	0.675	0.718	0.46	1.46
Nc1ccc(S(=O)(=O)Nc2cnc3ccccc3n2)cc1 [Sulfaquinoxaline sodium]	0.778	0.727	1.65	1.36	0.697	0.684
Cc1nn(-c2ccccc2)c(C)c1C=NN1CCN(Cc2ccccc2)CC1	1.24	1.25	0.724	0.733	1.16	1.34
COc1cccc(-c2cc(=O)c3ccccc3o2)c1N	1.16	1.4	0.841	0.911	1.94	0.844
Nc1nc(=O)c2nc(CNc3ccc(C(=O)N[C@@H](CCC(=O)O)C(=O)O)cc3)cnc2[nH]1 [Folic acid]	1.19	0.776	0.987	0.817	0.743	1.25
N#Cc1c(O)c2c(-c3ccc(-c4ccccc4O)cc3)csc2[nH]c1=O	1.12	1.26	0.976	0.818	0.746	1.78
CCCCCCCCCCCCCCCCCCOCC(O)CO (centres undefined) [Batyl alcohol]	0.871	0.609	0.705	1.18	0.262	0.921
COC(=O)/C=C/C(=O)OCCN1C(=O)CCC1=O [Diroximel Fumarete]	0.82	0.396	1.17	1.24	0.611	0.814
COc1ccc(-c2ccc3c(N4CCOCC4)nc(N4C[C@@H](C)O[C@@H](C)C4)nc3n2)cc1CO	1.93	2.15	1.96	3.61	2	2.43
Nc1c2c(nc3ccccc13)CCCC2 [Tacrine HCl]	0.888	0.485	0.636	1.21	0.472	1.16
S=C(NCc1ccc2c(c1)OCO2)N1CCN(c2ncnc3c2oc2ccccc23)CC1 [Amuvatinib (MP-470)]	1.2	1.72	1.25	1.07	2.14	1.2
